Our source for the Potency values is PubChem BioAssay AID1508621 (National Center for Advancing Translational Sciences (NCATS), 2021).

Records with an inconclusive call do not appear. Entries that show only a call come without a potency. Calls of active or inactive are those of the source. Calls come from the whole dose curve; as a rule, active = well fitted inhibition curve with a large enough effect; inconclusive = small, poorly fitted or top-dose-only effect; inactive = no such curve, though single readings can be large or run the other way.
Potency is the fitted concentration of half-maximal effect.

The assay can be described thus: Confirmatory qHTS for Identification of Small Molecule Inhibitors of Huntingtin Promoter Activity. Note: nearly all actives have a fitted effect of over 65% in size. The settings on record: HEK293 HTT promoter firefly luciferase reporter, 24 h; series mostly up to 57.5 µM. An excerpt: Assay Provider: Russell L. Margolis M.D.
Department Neurology, Johns Hopkins University School of Medicine, Baltimore, MD
Huntington's Disease (HD) is a neurodegenerative disorder caused by a CAG repeat expansion in exon 1 of huntingtin (HTT). While there are currently no disease-modifying treatments for HD, recent efforts have focused on development of nucleotide-based therapeutics to lower HTT expression. As an alternative to siRNA or oligonucleotide methods, we hypothesized that suppression of HTT expression might be accomplished by small molecules that either (1) directly decrease HTT expression by suppressing HTT promoter activity or (2) indirectly decrease HTT expression by increasing the promoter activity of HTT-AS, the gene antisense to HTT that appears to inhibit expression of HTT.
We developed and employed a high throughput screen for modifiers of HTT and HTT-AS promoter activity using luminescent reporter HEK293 cells; of the 52,041 compounds tested, we identified 898 replicable hits. We used a rigorous stepwise approach to assess compound toxicity and the capacity of the compounds to specifically lower huntingtin protein in 5 different cell lines, including HEK293 cells, HD lymphoblastoid cells, mouse primary neurons, HD iPSCs differentiated into cortical-like neurons, and HD hESCs. We found no compounds which were able to lower huntingtin without lowering cell viability in all assays, though the potential efficacy of a few compounds at non-toxic doses could not be excluded.
SEQUENCE No. (1, 2, 3, etc.); […] (e.g., Cells, Incubation, Reagent, etc.); VALUE and DESCRIPTION.
1; Reagent; 4 uL; 2,500 Hek293 luciferase reporter cells per wells
3; Compound; 23 nL; Control inhibitor / compound library
5; Reagent; 2.5 uL; Firefly Luc reagent; Dual-Glo Luciferase Reporter Assay System (Promega)
6; Time; 10 min; room temperature incubation
7; Detection; Luminescence; FLuc
NOTES (numbers refer to sequence above)
1; High-throughput screening, measuring luminescence from a Hek293 luciferase reporter, was performed in 1,536 well white-walled tissue-culture treated plates. 2,500 cells were plated in 4 uL of Opti-MEM per well using a Multidrop Combi Reagent Dispenser (ThermoFisher).
2; Assay plates were cultured for 24 hours.
3; Control inhibitor (PTC124; final concentration of 50 uM) and compound library (at final concentrations of 460 nM - 57.5 uM) were added to the assay plate using the Kalypsis Pintool Robotic System equipped with 1536 pinheads.
4; Cells were then incubated for 24 hours at 37C prior to luminescence measurements.
5; In all cases, luminescence was measured using the Dual-Glo Luciferase Reporter Assay System (Promega) following the manufacturer's instructions.
6; Room temperature incubation.
7; Luminescence signal was obtained using the PerkinElmer ViewLux plate reader. Results were normalized to vehicle control (0% activity) and zero RLU (-100% activity).
On the technique in general: qHTS replaces the single test concentration by a dilution series.
Turning to `COc1cc(OC)cc(C(=O)Nc2c(C(=O)Nc3ccc(F)cc3)oc3ccccc23)c1`, the Potency result is “inactive”.

Consider `COc1cccc(-c2cn3c(n2)sc2cc(C(=O)NCc4cccs4)ccc23)c1`, for which the Potency result is “inactive”.

On to `Cc1ccc2nc(-c3ccncc3)c(Nc3ccccc3C)n2c1`, for which the Potency result is “inactive”.

`COc1ccccc1N=c1scc(-c2ccc(S(=O)(=O)N3CCCC3)cc2)n1C`: the Potency is 4.78 µM (active).

In the case of `COc1ccc(NC(=O)Cn2nc(-c3ccncc3)ccc2=O)cc1Cl`, the Potency entry is “inactive”.

Turning to `O=C(Nc1cccc(Cl)c1)c1c(NC(=O)C(F)(F)F)sc2c1CCCC2`, the Potency was 4.26 µM (active).

Consider `COc1ccc([C@@H]2CNC(=O)C2)cc1OC1CCCC1`, for which the Potency entry was “inactive”.

Consider `C1=CCOCc2cc(ccc2OCCN2CCCC2)Nc2nccc(n2)-c2cccc(c2)OCC1`, for which the Potency was 9.53 µM (active).

Consider `CSc1ccc(/C=C/c2nc3ccccc3n2S(=O)(=O)c2ccc(F)c(C)c2)cc1`, for which the Potency entry is “inactive”.

On to `Cn1c(=O)n(C)c2cc(NS(=O)(=O)c3ccc(F)cc3)ccc21`, for which the Potency entry was “inactive”.

Consider `Cn1c(=O)n(C)c2cc(NS(=O)(=O)c3ccccc3)c(NCc3ccccc3)cc21`, for which the Potency result was “inactive”.

Consider `COc1ccc(N2CCN(C(=O)c3ccc4c(=O)n(CCc5ccc(OC)c(OC)c5)c(=O)[nH]c4c3)CC2)cc1`, for which the Potency is 12 µM (active).

Turning to `COCCn1c2c([n+](Cc3cnccn3)c1C)C(=O)c1ccccc1C2=O`, the Potency is 0.0953 µM (active).

As to `CC(C)c1ccc(NC(=O)C2CCN(c3nc(-c4ccc(C(C)C)cc4)no3)CC2)cc1`, the Potency is 0.0953 µM (active).

For the compound `Cc1cccc(S(=O)(=O)Nc2cccc(-c3ccc(N4CCCCC4)nn3)c2)c1`, the Potency entry was “inactive”.

For `COc1ccc(S(=O)(=O)Nc2cc(-c3cn4ccc(C)cc4n3)ccc2C)cc1OC`, the Potency result was “inactive”.

For the compound `Cc1cc(C)c(NS(=O)(=O)c2ccc(-c3cnc(C4CC4)o3)cc2)c(C)c1`, the Potency is 0.675 µM (active).

Regarding `O=C(Nc1cccc(C(=O)N2CCN(c3ccc(Cl)cc3)CC2)c1)c1nsc2ccccc12`, the Potency entry is “inactive”.

Turning to `Cc1ccccc1C(=O)Nc1nc(-c2ccc(Br)cc2)ns1`, the Potency entry is “inactive”.

Take `COc1ccc(NC(=O)Cn2c(SCc3ccc(C)cc3)nc3cccnc32)cc1OC`: the Potency result was “inactive”.

Take `Cc1ccc(S(=O)(=O)n2nc(-c3ccccc3)nc2NCc2ccccc2Cl)cc1`: the Potency entry is “inactive”.

For `O=C(CCCCCCNC(=O)c1cnc(N(c2ccccc2)c2ccccc2)nc1)NO`, the Potency entry is “inactive”.

Regarding `CCc1nc2ccc(C(=O)NCCc3ccc(OC)cc3OC)cc2nc1CC`, the Potency entry is “inactive”.

As to `O=C(Cn1c(=O)oc2cc(S(=O)(=O)N3CCCCC3)ccc21)NCc1ccc(Cl)cc1`, the Potency result is “inactive”.

Take `O=C(c1ccc(CS(=O)c2ccccc2Cl)o1)N1CCN(c2cccc(C(F)(F)F)c2)CC1` (stereo not given): the Potency is 3.38 µM (active).

On to `C[n+]1cc2c3c(ccc2c2ccc4cc5c(cc4c21)OCO5)OCO3`, for which the Potency is 5.86 µM (active).

Consider `CCS(=O)(=O)c1ncc(Cl)c(C(=O)NCc2ccc(OC)cc2)n1`, for which the Potency was 19 µM (active).

Take `CC(C)c1nc2ccc(C(=O)NCCCN3CCN(c4cccc(Cl)c4)CC3)cc2o1`: the Potency result was “inactive”.

As to `CN1C(=O)c2ccccc2Sc2ccc(NC(=O)NCc3ccc(Cl)cc3)cc21`, the Potency is 23.9 µM (active).

With `O=C(O)c1ccc2c(c1)N(Cc1ccc(F)cc1)C(=O)c1ccccc1S2=O` (stereo not given), the Potency result is “inactive”.

For `COc1ccc(-c2nnc(C3CCN(C(=O)c4ccccc4F)CC3)o2)cc1`, the Potency result is “inactive”.

`O=C(C=Cc1cccc(S(=O)(=O)Nc2ccccc2)c1)NO`: the Potency entry is “inactive”.

With `CCOc1ccccc1C(=O)Nc1nc2c(s1)CC(C)CC2` (stereo not given), the Potency entry is “inactive”.

`O=S(=O)(c1ccc(-c2csc(=Nc3ccc(OC(F)(F)Cl)cc3)n2CCCO)cc1)N1CCCC1`: the Potency was 1.9 µM (active).

Regarding `CCOc1ccc(C2=C(C(=O)CC)Sc3nncn3N2C(=O)CC)cc1`, the Potency result was “inactive”.

`Cc1ccc(C)c(N2CCN(C(=O)c3nn(C)c4c3CS(=O)(=O)c3ccccc3-4)CC2)c1`: the Potency was 23.9 µM (active).

In the case of `Cc1ccccc1Cn1c(=O)n(Cc2ccco2)c(=O)c2oc3ccccc3c21`, the Potency entry was “inactive”.

In the case of `Cc1ccc(S(=O)(=O)n2nc(-c3ccco3)nc2NCc2ccccc2Cl)cc1`, the Potency entry was “inactive”.

On to `Cc1cc(NC(=O)c2cc(-c3ccc(Cl)cc3)on2)nn1Cc1ccc(Cl)cc1`, for which the Potency result was “inactive”.

With `N#CC[C@H](C1CCCC1)n1cc(-c2ncnc3[nH]ccc23)cn1`, the Potency entry is “inactive”.
